# Screening results (PubChem BioAssay)
# This is a sample that favours compounds with a hit; in the whole collection about 14% have one here.
# HSD17B inh: HSD17B dehydrogenase inhibition | recombinant HSD17B10, NADH fluorescence kinetic | AID 893 | Potency, µM (series often up to 57.1 µM), without a hit: at the highest dose activity change, negative = inhibition, actives largely listed as inhibitors | Q99714 | 7.6% of 75,000 active;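 note: the protocol describes HADH2 (HSD17B10) and not the HSD17B4 of the title; potency is the fitted concentration of half-maximal effect; % is set by controls: 0 for no effect and ±100 for the full control effect; nearly all actives have a fitted effect of over 70% in size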
#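 Enzyme plus compound, 15 min room temperature; substrate mix added (NAD+ 1 mM, beta-hydroxybutyryl-CoA 90 uM final); plates read kinetically for NADH fluorescence. HADH2 was His-tagged, E. coli-derived, 20 nM.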
# HADH2 inh: blocks human hydroxyacyl-CoA dehydrogenase type II; Q99714; recombinant HADH2, NADH fluorescence, beta-hydroxybutyryl-CoA; Potency, µM (top dose mostly 57.1 µM), for the others: at the top dose activity change, negative = inhibition, hits mostly inhibitors; 3.4% of 73,000 active; AID 886; note: potency is the fitted concentration of half-maximal effect; % is set by controls: 0 for no effect and ±100 for the full control effect; nearly all actives have a fitted effect of over 60% in size
# Target sequence (Q99714 whole entry, looked up, one chain of several): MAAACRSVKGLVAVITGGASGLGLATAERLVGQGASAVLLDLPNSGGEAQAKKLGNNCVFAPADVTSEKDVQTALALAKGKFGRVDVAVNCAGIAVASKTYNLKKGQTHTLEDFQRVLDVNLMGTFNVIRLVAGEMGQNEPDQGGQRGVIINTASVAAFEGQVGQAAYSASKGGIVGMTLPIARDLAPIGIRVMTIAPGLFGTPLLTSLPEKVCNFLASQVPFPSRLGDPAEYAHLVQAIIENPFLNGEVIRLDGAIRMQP
#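 Read-out: 360 nm excitation, 450 nm emission, kinetic over 4 min. Conditions: His-tagged human HADH2 20 nM, pH 9.0 Tris with Tween-20, 1 mM NAD+, 90 uM beta-hydroxybutyryl-CoA.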
# A350 fluor: compound fluoresces in the Alexa 350 spectral region; 11% of 59,000 active; max dye-equivalent concentration, M; Compound autofluorescence, 340/450 nm, Alexa 350 dye-equivalents; hits give high values; AID 590; in the data active = max dye-equivalent concentration above about 10 nM; inconclusive = mostly about 1.1 nM to 9.6 nM
# 4MU fluor: compounds fluorescent in 4-MU spectral region; compound autofluorescence, 340/450 nm, 4-MU equivalents; hits give high values; 11% of 59,000 active; AID 589; max dye-equivalent concentration, M; in the data active = max dye-equivalent concentration above about 10 nM; inconclusive = mostly about 1.1 nM to 9.6 nM
#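 Compounds in 100 mM Tris, pH 8.0, sat 15 min at room temperature before fluorescence was read at 340 nm excitation/450 nm emission; a per-plate six-point 4-MU standard curve converted signals to dye-equivalent concentration at each compound concentration.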
# AID923: qHTS Assay for Allosteric/Competitive Inhibitors of Caspase-1: Spectroscopic Profiling in AFC Spectral Region. compound fluorescence, AFC spectral region (405/520 nm). Potency, µM (series often up to 57.5 µM), for the others: at the highest dose fluorescence increase, hits mostly activators. 1.1% of 75,000 active. AID 923, 2007; note: potency is the fitted concentration of half-maximal effect; 0% is about no effect
#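 Baseline compound fluorescence (AFC region, 405 nm ex/520 nm em) taken from the intercept of kinetic reads with 50 nM caspase-1 and 5 uM Ac-WEHD-AFC; normalized to an on-plate AFC standard curve; compounds titrated up to 57 uM.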
# CRE Fsk mod: CRE-bla signaling modulation under forskolin stimulation; CHO CRE-bla reporter (cAMP response element driving beta-lactamase), forskolin EC10, beta-lactamase ratio; Potency, µM (doses to about 38.2 µM), for the others: at the top dose activity change, negative = inhibition, most hits filed as activators; 2.5% of 71,000 active; AID 662; active = well fitted activation curve with a large enough effect in the signal ratio, with a control signal flat, not every such curve was filed as active; inconclusive = small, poorly fitted or top-dose-only effect, or effect the other way, or a change in a side signal; the % refers to the signal ratio; note: potency is the fitted concentration of half-maximal effect; % of control where 0% means no effect
#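 The 460nm/530nm emission ratio after CCF4 loading defined %Activity, from which AC50 values were obtained. CRE-bla CHO cells received compound dilution series together with an EC10 level of NKH 477 for 3 hours at 37 degrees Celsius.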
# CHO tox 24h: cytotoxicity in CRE-bla CHO cells at 24 h; shares compounds with CRE Fsk mod; CRE-bla CHO viability, ATP luminescence, 24 h; activity, negative = viability loss, % at 46.1 µM; 120 tested, under 10 active; AID 905
# CHO via 40h: cytotoxicity in CRE-bla CHO cells at 40 h; shares compounds with CRE Fsk mod; CRE-bla CHO viability, ATP luminescence, 40 h; Potency, µM, without a hit: max response, usual class: inhibitors; 120 tested, under 10 active
# CREB luc CRC: boosts CRE luciferase signal in HEK293 cells; shares compounds with CRE Fsk mod; HEK293 CRE-luc2P, NKH477 EC10 potentiation, luminescence, 4 h; Potency, µM (titrated, usually from 38.3 µM), inactives show at the highest dose activity, positive = activation, most hits filed as activators; 80% of 120 active; AID 907
# An asterisk follows results filed as active; i = inactive; ? = inconclusive; . = no result shown; [ ] = another dose, or the depositor's remark. Unless noted, calls come from the whole dose curve; as a rule, active = well fitted curve in the direction sought with a large enough effect; inconclusive = small, poorly fitted or top-dose-only effect, or another doubt; inactive = no such curve, though single readings can be large; an effect the other way counts as inactive or inconclusive.
SMILES,HSD17B inh,HADH2 inh,A350 fluor,4MU fluor,AID923,CRE Fsk mod,CHO tox 24h,CHO via 40h,CREB luc CRC
COc1cc(OC)cc(C(=O)Nc2ccc3c(c2)COC3=O)c1,-17.6%,31.0%,i,i,-1.2%,?,.,.,.
CCN(CC)c1nc2ccccc2n2cnnc12,-8.1%,10.0%,i,i,-0.4%,12.6µM*,-10.8,?,12.6µM*
CCCN(CCC)c1nc2ccccc2n2c(C)nnc12,-8.1%,-3.0%,i,i,-1.1%,0.1%,-9.6,-21.1%,10µM*
CCNc1nc(NC(C)(C)C)nc(N(C#N)CC)n1,-5.0%,12.5%,i,i,2.4%,?,-12.2,-25.0%,1.26µM*
CCN(CC)C1CC(=O)N(c2cccc(C)c2)C1=O (stereo unspecified),-22.8%,-19.6%,.,.,3.1%,-1.5%,.,.,.
O=C(O)COc1ccc2c(-c3ccccc3)cc(=O)oc2c1,-16.0%,20.1%,?,i,2.3%,-5.9%,.,.,.
CCCCCOC(=O)c1[nH]c2c(c1C)C(=O)CC(c1ccco1)C2 (stereo unspecified),-14.4%,-3.5%,.,.,-0.1%,0.0794µM*,-22.2,-26.7%,-16.5%
COc1ccc(-c2ccc(OC)cc2C(=O)O)cc1,1.8%,-0.6%,i,i,-0.9%,?,.,.,.
CCOC(=O)c1ccccc1NC(=O)c1cc(S(=O)(=O)N2CCOCC2)ccc1F,?,15.1%,i,i,2.7%,10µM*,-15.7,-15.4%,12.6µM*
Cc1ccc(-n2c(Cc3cccn3C)nnc2SCC(=O)N2CCc3ccccc32)cc1,-9.6%,-0.5%,i,i,-0.4%,-13.9%,.,.,.
Cc1ccc(C)c(N2CCN(S(=O)(=O)c3ccc4c(c3)OCCO4)CC2)c1,5.3%,9.1%,i,i,0.8%,5.6%,3.3,-16.8%,12.6µM*
CC[C@]1(O)C[C@@H]2CN(CCc3c([nH]c4ccccc34)[C@](C(=O)OC)(c3cc4c(cc3OC)N(C)[C@H]3[C@](O)(C(=O)OC)[C@@H](C(=O)OC)[C@@]5(CC)C=CCN6CC[C@@]43[C@@H]65)C2)C1,-23.2%,0.8%,.,.,0.4%,0.251µM*,?,?,-1.1%
CC1(C)Cc2c(sc3[nH]c(=S)n(Cc4ccco4)c(=O)c23)CO1,.,.,i,i,.,.,.,.,.
COC(=O)c1ccc(CSc2nc3c(cnn3-c3ccc(F)cc3)c(=O)[nH]2)o1,?,?,?,i,2.8%,12.6µM*,-3.5,-18.3%,5.01µM*
O=C1COc2ccc(C(=O)NCc3ccc4c(c3)OCO4)cc2N1,1.4%,6.2%,?,i,-0.6%,8.0%,.,.,.
Cc1ccc(NC(=O)C2CCCN(S(=O)(=O)c3cnc[nH]3)C2)cc1F (stereo unspecified),5.4%,8.6%,.,.,1.8%,-9.0%,.,.,.
COC(=O)c1ccc(CSc2ccc3nnc(-c4ccc(OC)c(OC)c4)n3n2)o1,?,-6.6%,i,i,-0.8%,1.58µM*,-20.0,-27.6%,2µM*
CCCN(CCC)CCNC(=O)c1cc2c(=O)n(C)c3ccccc3c2n1C,31.6µM*,-9.4%,.,.,4.7%,18.6%,-10.3,-11.4%,12.6µM*
O=C(CSc1ncnc2c1oc1ccccc12)c1cccs1,1.7%,9.6%,i,i,3.5%,?,-4.4,-11.2%,1.26µM*
Cc1ccc2c(C)nc(Nc3nc(CSc4nnnn4-c4ccccc4)cc(=O)[nH]3)nc2c1,11.3%,3.9%,i,i,-0.9%,?,-13.5,-29.2%,3.16µM*
CCc1nc(SCC(=O)N2CCc3ccccc32)c2oc3ccccc3c2n1,-2.0%,0.2%,i,i,2.0%,1.8%,9.1,-4.2%,14.1µM*
N#CC(C#N)=C(N)/C(C#N)=C/c1ccc(O)cc1,?,?,?,?,1.7%,-6.0%,.,.,.
COCc1cc(=O)[nH]c(Nc2nc(C)c3ccc(C)cc3n2)n1,11.2%,-2.5%,i,i,0.5%,8.0%,-6.2,-25.9%,?
CSc1nnc2c3ccccc3n(CCc3ccccc3)c2n1,-26.8%,-2.6%[11.4 µM],.,.,0.9%,0.0158µM*,?,?,3.16µM*
O=C(CN1CCCCC1)Nc1ccc(S(=O)(=O)NC2CCCCC2)cc1,1.5%,3.2%,?,i,-0.8%,?,.,.,.
SMILES,HSD17B inh,HADH2 inh,A350 fluor,4MU fluor,AID923,CRE Fsk mod,CHO tox 24h,CHO via 40h,CREB luc CRC
CCOC(=O)c1c(NC(=O)CSc2nnc(CNc3ccc(OC)cc3)n2C)sc(C)c1C,-3.0%,-2.1%,i,i,-0.8%,18.9%,.,.,.
C=CCNc1nc(Nc2ccc(OC)cc2OC)nc(OCC)n1,-3.8%,8.0%,i,i,3.9%,5.01µM*,-1.3,-10.7%,10µM*
Cc1nc(SCC(=O)Nc2ccc3c(c2)OCCO3)c2oc3ccccc3c2n1,-5.6%,27.9%,i,i,0.3%,0.251µM*,-9.8,-20.4%,5.01µM*
Cc1ccc(C)c(N2CCN(C(=O)c3ccc(NS(=O)(=O)c4c(C)noc4C)cc3)CC2)c1,2.8%,-0.1%,i,i,-0.2%,?,.,.,.
CCn1ncc(NC(=O)Nc2cccc(C(F)(F)F)c2)c1C(N)=O,-1.4%,0.5%,?,?,2.5%,-16.0%,.,.,.
O=C(c1cc(S(=O)(=O)N2CCOCC2)ccc1F)N1CCCc2ccccc21,8.6%,3.4%,i,i,-3.0%,-8.0%,1.6,-1.9%,18.0%
Cn1cccc1C(=O)N1CCC2(CCCN(Cc3ccc(C#N)cc3)C2)CC1,1.5%,7.7%,i,i,-0.1%,1.6%,.,.,.
COc1cc(NC(=O)C2CCCN(S(=O)(=O)c3cnc[nH]3)C2)cc(OC)c1 (stereo unspecified),2.1%,2.5%,.,.,-0.2%,0.4%,.,.,.
CC(C)N(Cc1cc2ccccc2[nH]c1=O)C(=O)c1cccnc1,-28.1%,-9.6%,?,?,2.8%,-6.7%,.,.,.
Cc1sc2nc(SCc3nc4ccccc4[nH]3)n(Cc3ccco3)c(=O)c2c1C,0.6%,4.7%,?,?,2.1%,0.631µM*,-16.5,?,1.58µM*
Cn1c(/C(C#N)=C/Nc2ccccn2)nc2ccccc21,.,.,1.48e-08M*,?,.,.,6.0,-12.4%,12.6µM*
